# Compounds with a hit are over-represented: about 4.6% of the library has one in this group of screens.
# GRIN3A LBD mod: binders of NR3A ligand-binding domain, primary screen, biophysical, differential scanning fluorimetry, uHTS; Glutamate receptor ionotropic, NMDA 3A (GRIN3A) ligand-binding domain; NR3A LBD differential scanning fluorimetry, Tm shift; 0% = protein alone, 100% = glycine-bound protein; Tm shift relative to glycine control, % at 25 µM; 2.5% of 340,000 active;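 active = melting temperature shift of at least 10% of the positive control shift, at one fixed dose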
# proKLK7 act: proKLK7 zymogen activators, primary screen, biochemical, fluorescence intensity | Kallikrein-7 (Homo sapiens), P49862 | purified proKLK7, EDANS-DABCYL substrate fluorescence; 100% is mature enzyme control, 0% vehicle | activation, % at 7 µM | 0.9% of 370,000 active | AID 652039, 2013;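 active = activation above the mean of all tested compounds plus 3 SD, computed per campaign excluding outliers beyond control limits, cut at about 13% in these data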
# ADAM10 inh: human ADAM10 inhibitors, primary screen, biochemical, QFRET, HTS; 0.62% of 370,000 active; recombinant ADAM10, EDANS/DABCYL FRET peptide cleavage, 3 h; Disintegrin and metalloproteinase domain-containing protein 10 (Homo sapiens), O14672; inhibition, % at 7 µM;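 active = inhibition above a per-campaign cutoff equal to the mean of compounds falling between control-based bounds plus 3 SD, cut at about 20% in these data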;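 also: 0% = DMSO wells while the 100% control is not disclosed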
# FAS TE block: FAS thioesterase domain inhibitors, primary screen, biochemical, fluorescence intensity, uHTS; inhibition, % at 15 µM; recombinant FAS-TE, OMFH fluorogenic substrate, fluorescence endpoint; 0.67% of 360,000 active;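 active = compounds whose normalised, plate-corrected inhibition of enzyme fluorescence in the single-dose primary screen is 50% or more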;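 also: 0% = DMSO with enzyme and 100% = substrate without enzyme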
# ADAM17 inh: ADAM17 inhibitors, primary screen, biochemical, QFRET; recombinant ADAM17, EDANS/DABCYL FRET peptide cleavage; inhibition, % at 6.95 µM; 0.83% of 370,000 active;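 active = inhibition above the mean of compounds lying between control limits plus 3 SD, set per campaign, cut at about 8.5% in these data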;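 also: 0% = DMSO-only wells as the low control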
# Target sequence (P78536 215-824 limits assumed): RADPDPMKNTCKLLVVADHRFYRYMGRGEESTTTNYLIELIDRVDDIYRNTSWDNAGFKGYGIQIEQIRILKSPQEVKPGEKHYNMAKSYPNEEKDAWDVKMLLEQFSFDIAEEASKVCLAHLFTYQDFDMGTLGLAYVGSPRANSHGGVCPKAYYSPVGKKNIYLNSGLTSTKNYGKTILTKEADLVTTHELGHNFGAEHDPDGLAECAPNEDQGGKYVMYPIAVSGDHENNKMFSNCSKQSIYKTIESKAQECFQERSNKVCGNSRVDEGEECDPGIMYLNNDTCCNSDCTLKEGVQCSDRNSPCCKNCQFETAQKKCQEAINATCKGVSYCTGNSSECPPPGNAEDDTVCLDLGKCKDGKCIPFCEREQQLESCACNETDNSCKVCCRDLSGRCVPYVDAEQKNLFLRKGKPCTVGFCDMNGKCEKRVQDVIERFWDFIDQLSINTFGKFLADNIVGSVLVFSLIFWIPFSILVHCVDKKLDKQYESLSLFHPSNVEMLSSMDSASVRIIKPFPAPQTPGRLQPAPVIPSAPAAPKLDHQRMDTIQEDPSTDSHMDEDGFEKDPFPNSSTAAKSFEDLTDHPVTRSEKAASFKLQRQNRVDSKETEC
# Starred values were filed as active, the others as inactive; x = no result given.
SMILES,GRIN3A LBD mod,proKLK7 act,ADAM10 inh,FAS TE block,ADAM17 inh
COc1ccc(-n2nc([N+](=O)[O-])c(=NCCc3ccc(OC)c(OC)c3)n2O)cc1,23*,0,13,-5,0
Cc1cc(NS(=O)(=O)c2ccc(NC(=O)Cc3ccc(Cl)c(Cl)c3)cc2)on1,x,0,-8,x,-5
Cc1ccc2nc(C3CCCN(C(=O)NCc4ccccc4)C3)[nH]c2c1 (centres undefined),16*,0,-2,-2,6
O=C(Cc1cccc(NC(=O)C2CCN(S(=O)(=O)c3cccc([N+](=O)[O-])c3)CC2)c1)Nc1cccc(C(=O)N2CCCCC2)c1,11*,0,5,18,0
O=C(Nc1ccc(NC(=O)c2cc3ccccc3o2)cc1)c1ccco1,26*,1,-25,4,-4
O=C(CN1C(=O)S/C(=C\C=C\c2ccccc2)C1=O)Nc1cccc(O)c1,27*,-4,14,12,7
CCCC1CCC2(CCCN2CCOC(=O)Nc2ccc(F)cc2)CC1 (centres undefined),x,x,-3,x,-4
COC(=O)c1ccc(Cn2ccc3ccc(-c4ccc5ccn(C(=O)c6ccccc6)c5c4)cc32)cc1,x,-23,-30,x,-9
CC(C)C(c1nnnn1Cc1ccc2c(c1)OCO2)N1CCN(C)CC1 (centres undefined),1,0,1,-8,1
CNC(=O)c1ccccc1S(=O)(=O)c1ccccc1C#N,11*,0,4,-2,4
CN1C(C(=O)NCc2ccccc2)CC2Cn3c(nc4cc5ccccc5cc43)C21 (centres undefined),12*,-1,-28,-6,-2
Cc1cc(NC(=O)CSc2nc3c(C)ccc(C)c3cc2C#N)no1,-1,0,-1,-1,-5
O=C(Nc1nc(-c2cccs2)cs1)c1cccc(S(=O)(=O)N2CCCCC2)c1,10*,-3,38*,20,16*
O=C(NCC1CC1)c1ccc(Nc2nc3ccc(Br)cc3[nH]2)cc1,28*,0,-60,6,-19
COc1ccc2c(Cl)c(C(=O)N/N=C/c3c(C)[nH]c4ccccc34)sc2c1,32*,-60,2,27,3
COc1ccccc1NC(=O)c1ccc(NS(=O)(=O)c2ccc(F)c(Cl)c2)cc1,11*,0,0,2,1
CCOC(=O)C1=NOC(CNC(=O)c2c(-c3ccccc3Cl)noc2C)C1 (centres undefined),14*,0,1,0,-3
COc1ccc(COc2ccc3c(C)cc(=O)oc3c2)cc1,4,-2,-43,29,-21
Cc1ccc(-c2nnn3c2nc(NCCc2ccc(S(N)(=O)=O)cc2)c2ccccc23)cc1,86*,-2,-9,-9,-3
COc1ccccc1C(=O)N1CCCC(c2nc(-c3cccs3)no2)C1 (centres undefined),x,0,-11,x,2
CCCCc1ccc(NC(=S)NCc2cccc(OC)c2)cc1,11*,0,19,37,6
C[C@H]1[C@H](N)CC[C@@]23CCCN2C(=O)CCC[C@@H]13,x,x,-9,x,-2
O=C(COC(=O)C12CC3CC(CC(O)(C3)C1)C2)Nc1ccc(Br)cc1F,0,1,2,3,1
CCOC(=O)CN1C(=O)[C@]2(OCCC=C[C@H]2C)c2c(Br)cccc21,x,-1,2,x,-3
COc1ccc(C(=O)N2CCN(Cc3ccccn3)CC2)cc1,1,-1,-3,-10,-7
SMILES,GRIN3A LBD mod,proKLK7 act,ADAM10 inh,FAS TE block,ADAM17 inh
Cc1cc2nc3n(c2cc1C)CC1CC(C(=O)NCCc2cccs2)N(C)C31 (centres undefined),13*,1,-1,-7,-4
O=[N+]([O-])c1ccc(NN=Cc2cccc3ccccc23)nc1,29*,0,-11,-4,-3
CCC1(C)NC(C(=O)O)Cc2c1[nH]c1ccccc21 (centres undefined),-1,0,-5,-4,-5
COc1cc(/C=C2\SC(=N)N(c3ccc4c(c3)OCO4)C2=O)cc(OC)c1O,11*,0,-5,8,-1
Cc1ccc(-c2n[nH]c(=S)n2/N=C/c2sccc2C)cc1,15*,0,-2,-1,-4
CN(C)CC(=O)N[C@@H]1C[C@@H]2O[C@@H](CO)CC[C@@H]2O[C@@H]1CCc1ccc(-c2ccc(F)cc2)cc1,x,0,-1,x,0
COc1cccc(/C=C2\CC3(OC(=O)c4ccc(Cl)cc4)CCCN2C3)c1 (centres undefined),x,0,9,x,5
CCOC(=O)C(C)Sc1nc(C2CC2)cc(C(F)(F)F)c1C#N (centres undefined),1,-1,-13,33,-5
CC(C)(CNC(=S)NCCc1ccccc1)CNC(=S)NCCc1ccccc1,14*,0,17,23,5
O=C(NNC(=S)Nc1cccc(C(F)(F)F)c1)c1ccc(Cl)cc1Cl,20*,0,16,5,6
O=C(NC1CCCCN(Cc2ccc(OC(F)(F)F)cc2)C1=O)c1cccc(F)c1 (centres undefined),x,0,1,x,-1
CC(C)(C)N1C(=O)c2ccc(C(=O)Nc3ccc(-c4nc5ccccc5[nH]4)cc3)cc2C1=O,35*,1,-2,-14,-1
Nc1nc(-c2ccc(Cl)cc2)c(N=Nc2ccc(S(=O)(=O)N3CCOCC3)cc2)s1,17*,0,-5,18,-5
COc1ccc(Cl)cc1C(=O)Nc1ccc(S(=O)(=O)N2CCCC2)cc1,20*,0,1,0,-5
Cc1cc(C)nc(NS(=O)(=O)c2ccc(NC(=O)c3cccs3)cc2)n1,7,0,-1,-5,-3
O[C@@H]1[C@@H](O)[C@H](n2c3ccc(Cl)cc3c3ccc4c5cc(Cl)ccc5[nH]c4c32)OC[C@H]1O,x,-1,-53,x,-17
CC1(C)CC2CC(C)(CN2C(=O)COC(=O)c2cccc([N+](=O)[O-])c2)C1 (centres undefined),11*,0,-3,44,-1
Cc1ccccc1C(=O)NC1CCCCN(Cc2ccc(Cl)cc2)C1=O (centres undefined),x,0,-2,x,-7
COc1ccc(-n2nc([N+](=O)[O-])c(=NCCc3ccc(C)cc3)n2O)cc1,-5,0,0,17,-2
CCOC(=O)C1=C(N)Oc2cc(O)ccc2C1c1cccnc1 (centres undefined),0,0,-1,-5,-2
Cc1noc(C)c1COc1cccc(C(=O)Nc2ccccc2N2CCOCC2)c1,-2,1,3,15,1
CCOC(=O)Cc1csc(NC(=O)c2sc3nc4ccc(C)cc4cc3c2N)n1,3,0,-16,-56,-5
C[C@@H]1ON(C)[C@H]2C[C@H]3c4[nH]c5c(-c6ccccc6)cccc5c4CCN3C[C@@H]12,x,2,-118,x,-21
CC1CCc2cc(F)ccc2N1C(=O)CSc1nnc2c(n1)[nH]c1ccc(F)cc12 (centres undefined),24*,-1,1,-2,0
COc1ccc(C(=O)CC(=O)c2ccc(OC)cc2)cc1,-18,-4,-20,10,-11
O=[N+]([O-])c1ccc2[nH]c(O)c(N=NC(=S)NCC3CCCO3)c2c1 (centres undefined),27*,0,-1,3,0
